# Laboratory results as given in PubChem BioAssay (EPA / NIEHS).
# Values joined by “and” are separate entries in the source; they are usually repeats but may differ in a detail not shown here. Identical values can stand only once. Some structures have more than one record in an assay (separate samples or runs), and their calls can disagree. Active and inactive are the calls of the source. How the source made its calls: active means hit-call score of the fitted dose curve at least 0.9, where 1 is the maximum; inactive means score below 0.9.
# Read-out: Collagen III, COL3A1 (gene 1281)
# Test: BSK_hDFCGF_CollagenIII: BioMAP Diversity Plus: hDFCGF Assay for Collagen III Biomarker Activity (AID 2283056)
# Details: primary human foreskin fibroblasts; actives raise or lower the signal
# Experimental: BSK_hDFCGF is a cell-based, multiplexed-readout assay that uses foreskin fibroblast, a human skin primary cell, with measurements taken at 24 hours after chemical dosing in a 96-well plate.BSK_hDFCGF_CollagenIII is an assay component measured in the BSK_hDFCGF assay. It measures Collagen antibody related to regulation of gene expression using ELISA technology.Data from the assay component BSK_hDFCGF_CollagenIII was analyzed into 1 assay endpoint. This assay endpoint, BSK_hDFCGF_CollagenIII, was analyzed with bidirectional fitting relative to DMSO as the negative control and baseline of activity. Using a type of binding reporter, gain or loss-of-signal activity can be used to understand changes in the signaling as they relate to the gene COL3A1. Furthermore, this assay endpoint can be referred to as a primary readout, because this assay has produced multiple assay endpoints where this one serves a signaling function. To generalize the intended target to other relatable targets, this assay endpoint is annotated to the cell adhesion molecules intended target family, where the subfamily is collagen.
# The levels of cell surface (or secreted, indicated by the prefix "s") biomarker endpoints were measured by ELISA. Overt cytotoxicity to cells in confluent adherent cultures (all systems other than the BT system) was assessed by measuring total protein levels using sulforhodamine B (SRB) staining in parallel cultures at the time of biomarker measurements, indicated as SRB endpoints. For proliferation assays for adherent cell types, individual cell types are cultured at sub-confluence and relative cell numbers quantified by SRB staining at time points optimized for each system (48 h: 3C and CASM3C systems; 72 h: BT and HDF3CGF systems; 96 h: SAg system). SRB was performed by staining cells with 0.1% SRB after fixation with 10% TCA and reading wells at 560 nm.Viability and proliferation of PBMC (T cells) was quantified by Alamar Blue reduction for the SAg and BT systems. For PBMC viability (referred to as PBMC Cytotoxicity within the assay endpoint names), cells were plated (75,000/well in a 96-well plate) and then chemical samples added for 1 h before addition of activators, SEB and TSST-1 (20 ng/mL final concentration each). Cells were incubated for 90 h. Then, Alamar Blue (20 uL/well) (Invitrogen, Cat DAL1100) was added for 6 h, and the plates were read with a fluorescence microplate reader at 546/580 nm (excitation/emission). For PBMC proliferation, cells were plated and activated as above but incubated for only 16 h prior to addition of Alamar Blue. Plates were read after 6 h.
SMILES,outcome,AC50
CCCCOCCOCCOC(=O)CCCCC(=O)OCCOCCOCCCC,inactive,
O=S(=O)(OCCOC(F)(F)F)C(F)(F)F,inactive,
CCCCCCCCCCCCCCCC[N+](C)(C)Cc1ccccc1,,666 nM (active)
CCCCNc1ccccc1,inactive,
FC(F)(F)C(F)(F)C(F)(F)C(F)(F)CCI,inactive,
CC(CCl)OP(=O)(OC(C)CCl)OC(C)CCl (stereo not given),inactive,
CS(C)(=O)=O,inactive,
C=CC(F)(F)C(F)(F)C(F)(F)C(F)(F)C(F)(F)C(F)(F)C(F)(F)C(F)(F)C=C,inactive,
O=C(O)C(F)(F)C(F)(F)C(F)(F)C(F)(F)C(F)(F)C(F)(F)C(F)(F)C(F)(F)C(F)(F)C(F)(F)C(F)(F)C(F)(F)F,,2.45 µM (active) and 896 nM (active)
OCC(F)(F)C(F)(F)C(F)(F)C(F)F,inactive,
FC(F)(F)C(F)(F)C(F)(F)C(F)(F)C(F)(F)C(F)(F)C(F)(F)C(F)(F)F,inactive,
C=CC(=O)OCC(F)(F)C(F)(F)C(F)(F)C(F)(F)C(F)(F)C(F)(F)C(F)(F)F,inactive,
CCCCCCCOC(=O)c1ccccc1C(=O)OCCCCCCC,inactive,
C#C[C@]1(O)CC[C@H]2[C@@H]3CCc4cc(OC)ccc4[C@H]3CC[C@@]21C,,3.48 nM (active)
O=C(O)C(F)(F)C(F)(F)C(F)(F)C(F)(F)C(F)(F)C(F)(F)C(F)(F)C(F)(F)Cl,inactive,8330 nM (active)
CCCCCCCCC(F)(F)C(F)(F)C(F)(F)C(F)(F)C(F)(F)C(F)(F)F,inactive,
CCCCCCC(C)OC(=O)CCCCC(=O)OC(C)CCCCCC (stereo not given),inactive,
OCCCC(F)(F)C(F)(F)C(F)(F)C(F)(F)C(F)(F)C(F)(F)C(F)(F)F,,11.6 µM (active) and 14.6 µM (active)
O=C(CC(=O)C(F)(F)C(F)(F)F)C(F)(F)F,inactive,
FC(F)(F)C(F)(F)CNCC(F)(F)C(F)(F)F,inactive,

SMILES,outcome,AC50
O=C(O)C=C(C(F)(F)F)C(F)(F)F,inactive,
FC(F)(F)C(F)(F)C(F)(F)N(C(F)(F)C(F)(F)C(F)(F)F)C(F)(F)C(F)(F)C(F)(F)F,inactive,
O=P(O)(O)OCCC(F)(F)C(F)(F)C(F)(F)C(F)(F)C(F)(F)C(F)(F)F,inactive,
OCC(F)(F)C(F)(F)C(F)(F)C(F)(F)C(F)(F)C(F)(F)F,,30 µM (active) and 49.7 µM (active)
O=S(=O)(O)C(F)(F)C(F)(F)C(F)(F)C(F)(F)C(F)(F)C(F)(F)C(F)(F)F,inactive,
FC(F)(F)C(F)(F)C(F)(F)C(F)(F)C(F)(F)C(F)(F)CCS,inactive,
O=C(O)C(F)(F)C(F)(F)C(F)(F)C(F)(F)F,inactive,
OCC(F)(F)C(F)(F)C(F)(F)C(F)(F)C(F)(F)C(F)F,inactive,
COC(=O)CCC(F)(F)C(F)(F)C(F)(F)C(F)(F)F,inactive,
O=C(O)C(F)(F)C(F)(F)C(F)F,inactive,
O=C(O)C(F)(F)C(F)(F)OC(F)(F)F,inactive,
Oc1ccc(Nc2ccccc2)cc1,inactive,
CCN(CC)c1ccc2c(C)cc(=O)oc2c1,inactive,
O=C(O)C(F)(F)C(F)(F)C(F)(F)F,inactive,
O[Si](c1ccccc1)(c1ccccc1)c1ccccc1,,7560 nM (active)
FC(F)(Br)C(F)(F)C(F)(F)C(F)(F)C(F)(F)C(F)(F)Br,inactive,
FC(F)(F)C(F)(F)C(F)(F)C(F)(F)C(F)(F)CCI,inactive,
CC(=O)Nc1ccc(N=Nc2cc(C)ccc2O)cc1,inactive,
C=CC/C=C/C/C=C/C/C=C/C,inactive,
